Source: PubChem
Most compounds without a hit are left out; they make up all but 3.1% or so of the library.
VDR inhibitor: inhibitors of human vitamin D receptor. P11473. VDR-SRC2-3 peptide fluorescence polarization, 2 h. Potency, µM, for inactives: max response, negative = inhibition, actives largely listed as inhibitors. 400,000 tested, 0.93% active; also: potency is read from the fitted curve at half-maximal effect
Target sequence (P11473 whole entry, looked up): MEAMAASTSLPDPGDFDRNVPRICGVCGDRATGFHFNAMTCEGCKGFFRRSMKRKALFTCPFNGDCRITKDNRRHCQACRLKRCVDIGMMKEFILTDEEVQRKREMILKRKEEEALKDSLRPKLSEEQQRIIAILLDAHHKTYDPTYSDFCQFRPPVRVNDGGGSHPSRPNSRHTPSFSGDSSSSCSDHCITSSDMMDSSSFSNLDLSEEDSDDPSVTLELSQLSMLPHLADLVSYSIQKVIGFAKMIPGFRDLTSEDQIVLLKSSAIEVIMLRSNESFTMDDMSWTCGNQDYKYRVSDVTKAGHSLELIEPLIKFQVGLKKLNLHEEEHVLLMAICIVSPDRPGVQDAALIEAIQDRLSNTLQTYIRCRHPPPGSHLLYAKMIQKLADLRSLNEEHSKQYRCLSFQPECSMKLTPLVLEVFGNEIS
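Measured by FP: displacement of SRC2-3 coactivator peptide from VDR by library compounds, following a two-hour ambient incubation.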
PLK1 PBD inh: inhibitors of human PLK1 polo-box domain binding | Potency, µM, for inactives: max response, negative = inhibition, hits mostly inhibitors | AID 720504 | Plk1 PBD binding of FITC phosphopeptide, fluorescence polarization | P53350 | 360,000 tested, 2.8% active; also: potency is read from the fitted curve at half-maximal effect; series mostly up to about 57 µM; nearly all actives have a fitted effect of over 65% in size
GLS inhibitor: glutaminase GLS (human) inhibition | Potency, µM (titrated, usually from 45.5 µM), inactives show at the top dose activity change, negative = inhibition, actives largely listed as inhibitors | GLS enzymatic activity, qHTS titration | 410,000 tested, 0.21% active | O94925; also: potency is read from the fitted curve at half-maximal effect
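hKGA; 45 mM KH2PO4 pH 8.2 + 0.02% Tween-20; cpd via pin tool; 1 mM Gln soln; GluOx/HRP/Amplex Red; RT 30 min; fluor. t0 & final.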
PI4K2A inh: blocks human PI4K2A kinase activity | Q9BTU6 | purified PI4K2A, ADP-Glo luminescence, 1 h; stronger effect = lower value | activity change, negative = inhibition, % at 76.9 µM | 420,000 tested, 0.13% active; in the data active = activity change below about -50%; inconclusive = mostly about -30% to -49%;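 also: -100% = wells without enzyme as full effect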
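Compounds are screened against recombinant PI4K2A using PI as substrate and ATP, the latter dispensed at 300 microM. Reactions run one hour at ambient temperature before ADP-Glo detection; full inhibition defined by wells lacking enzyme.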
KAT2A inh: inhibitors of human GCN5L2 histone acetyltransferase. Q92830. GCN5L2 HAT assay, ThioGlo1 CoA-SH fluorescence. Potency, µM (titrated, usually from 58.9 µM), without a hit: top-dose activity change, negative = inhibition, usual class: inhibitors. 390,000 tested, 0.21% active. AID 504327; also: potency is read from the fitted curve at half-maximal effect
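qHTS, 1536-well. 20nM enzyme, pH 7.5 HEPES/EDTA/Tween-20 buffer; 15 min compound preinc., RT. Start: 75uM H3(1-25), 70uM AcCoA, 50uM ThioGlo1. Read Ex340/Em540 at t=0 (autofluorescence flag) and t=20 min.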
Numbers without * were called inactive; ? = inconclusive; . = no result shown; ! = not active in a repeat; [ ] = another dose, or the depositor's remark. Unless noted, calls follow the shape of the dose curve; as a rule, active = well fitted curve in the direction sought with a large enough effect; inconclusive = small, poorly fitted or top-dose-only effect, or another doubt; inactive = no such curve, though single readings can be large; an effect the other way counts as inactive or inconclusive. Unless noted, % is scaled to controls: 0 for no effect and ±100 for the full control effect.

SMILES	VDR inhibitor	PLK1 PBD inh	GLS inhibitor	PI4K2A inh	KAT2A inh
CC(C)N1C/C(=C/c2ccsc2)C(=O)/C(=C/c2ccsc2)C1	16µM*	-18%	0%	7	42%
COc1ccc2c(c1OC)C(=O)N1C2SC(C)(C)[C@H]1C(=O)NC1CCCC1 (some centres undefined)	-5%	-6%	4%	-4	32µM*
COc1ccc(C2=NS(=O)(=O)N(C)C(C(=O)Nc3cc(C)ccc3O)=C2)cc1OC	-4%	-2%	21%	2	35µM*!
CCCCNC(=O)C[C@H]1C[C@@]2(C(=O)OC)C(=C[C@H](COCc3ccccc3)O[C@@H]2C)N(Cc2ccco2)C1=O	.	.	.	1	.
CCN1CCN(C(=S)c2ccc(SC)cc2)CC1	?	19µM*	1%	-7	-4%
CCCCN1C(=O)/C(=C2\SC(N3CCCCC3)=NC2=O)c2ccccc21	-22%	24µM*	-5%	0	-13%
O=[N+]([O-])c1ccccc1/C=C/C=N/Nc1nc(N2CCCCC2)nc(N2CCCCC2)n1	?	27µM*	5%	-2	-10%
COc1cc(C(=O)/C=C/c2cccnc2)c([N+](=O)[O-])cc1OC	50µM*	-20%	-3%	-7	-5%
NC(=O)c1ccc(N2CCCCCC2)c([N+](=O)[O-])c1	1%	6%	3%	-4	-9%
COC(=O)C1CN(CCc2ccccc2)CCS(=O)(=O)N1Cc1ccc(C)cc1 (centres undefined)	.	.	.	2	.
COc1cccc(NC2=CC(c3ccc(C(C)C)cc3)N(c3cccc(OC)c3)C2=O)c1 (centres undefined)	20µM*	.	14%	-2	-12%
Cc1ccccc1NC(=S)NC(=O)/C=C/c1ccco1	?	21µM*	11%	-25	-3%
Cc1ccc(C)c(N2CCN(S(=O)(=O)c3ccc(-c4coc(C)n4)cc3)CC2)c1	-3%	.	-9%	0	-7%
CC1CCC(=C(C#N)c2nc(-c3cc4ccccc4oc3=O)cs2)CC1 (centres undefined)	-20%	27µM*	6%	5	-12%
Cc1ccc(Sc2oc(/C=N/n3cnnc3)cc2Br)cc1	10%	-10%	8.9µM*	-3	2%
Cc1ccc2[nH]cc(C(=O)CCl)c2c1	-23%	15µM*	0%	-10	0%
CCCC1CCC2(CC1)CCC2OC(=O)Nc1ccc(F)cc1 (centres undefined)	.	.	.	3	.
NNS(=O)(=O)c1ccc(N2CCCC2=O)c([N+](=O)[O-])c1	?	27µM*	8%	-2	-4%
COc1cccc(CNC(=O)CCNC(=O)N2CCn3c2nc2ccccc23)c1	5%	-9%	-3%	4	-7%
Cc1cc(NS(=O)(=O)c2ccc(NC(=O)COc3cc(C)c(Cl)c(C)c3)cc2)no1	-9%	?	12%	-1	-14%
COc1ccccc1OCCCOc1cccc(/C=C2\SC(=O)NC2=O)c1	?	21µM*	?	3	?
CC(NCc1ccco1)C(=O)N1CCN(c2ccc(F)cc2)CC1 (centres undefined)	.	.	.	1	.
O=C(C=Cc1ccccc1)c1ccc([N+](=O)[O-])cc1	10µM*	-21%	-17%	18	.
Cc1ccccc1CS(=O)(=O)Cc1ccc(C(=O)NCCc2ccccc2)o1	-17%	30µM*	-2%	-1	-5%
O=C(OCc1ccccc1)[C@H](Cc1ccccc1)NC(=O)[C@@H]1CC=C[C@@H]2CCN(Cc3ccc(Cl)cc3)C(=O)[C@@H]21	.	.	.	-2	.
SMILES	VDR inhibitor	PLK1 PBD inh	GLS inhibitor	PI4K2A inh	KAT2A inh
CCOC(=O)c1c(C)n(C)c2cc([N+](=O)[O-])c(O)c([N+](=O)[O-])c12	-13%	21µM*	8%	-11	-15%
COc1cccc(/C=N/NC(=O)Cn2cnc3c2c(=O)n(C)c(=O)n3C)c1	?	24µM*	-7%	-1	-7%
CC(=O)Oc1cccc(C(=O)O)c1OC(C)=O	-1%	.	-2%	.	4%
O=C(O)c1ccccc1Nc1cccc(OCc2ccc3ccccc3n2)c1	-12%	-8%	-3%	-2	28µM*
Cc1ccccc1C(=O)NC(=S)Nc1sc2c(c1C#N)CCC(C)C2 (centres undefined)	-12%	19µM*	24%	1	-12%
CC(=O)n1nc(-c2ccc(Cl)cc2)nc1NCc1ccco1	?	21µM*	8%	-1	-8%
Oc1c(Cl)cc(Cl)c2c1NCCC2	32µM*	4.7µM*	11µM*	-8	-4%
COC(=O)C1=C[C@@H](C(=O)OC)C2C3=C(C(=O)[C@@]2(C)NC(=O)c2ccccc2)[C@H](C)[C@@H]2C(=O)N(C)C(=O)[C@@H]2[C@@H]3C1 (some centres undefined)	-29%	.	.	.	.
CC(C)COc1ccccc1C1CC(=O)Nc2cc3c(cc21)OCO3 (centres undefined)	-9%	.	-1%	3	1%
CC(C)OC(=O)CC(=O)CSc1nc(-c2ccc(F)cc2)cc(-c2ccccc2)c1C#N	?	24µM*	-5%	-3	-4%
Cc1sc2nc(-c3ccccn3)[nH]c(=O)c2c1-c1ccccc1	?	19µM*	-15%	-3	-18%
Cc1ccc(-c2cc(C(=O)N3CCN(S(=O)(=O)c4ccc(Br)s4)CC3)[nH]n2)c(C)c1	10%	.	6%	0	-9%
COC(=O)c1ccc(Cn2c(SCc3ccccc3)nc3ccncc32)cc1	9%	.	-6%	1	-4%
CCOC(=O)Cn1c(=O)c2c(nc(Br)n2Cc2ccccc2Cl)n(C)c1=O	4%	-1%	9%	-11	0%
CCS(=O)(=O)c1ccc(N=Nc2ccc(O)c3ncccc23)c(OC)c1	-8%	-1%	-8%	-14	-17%
CC(C)=C(C#N)c1nc2ccccc2s1	8%	-7%	5%	1	-28%
CC(C)[C@H]1COc2c3ccccc3nn21	.	.	.	-6	.
CCN(CC)C(=O)CC[C@@H]1CC[C@]2(CCCN(Cc3cccc4ccccc34)C2)O1	.	.	.	1	.
Cc1ccccc1OC1=NS(=O)(=O)c2ccccc21	-12%	30µM*	0%	-3	-1%
Cc1ccc(-n2c(O)c(/C=N/Nc3ccc(S(=O)(=O)N4CCOCC4)cc3[N+](=O)[O-])c3ccccc3c2=O)c(C)c1	?	?	9%	-11	-29%
COc1ccc(N2C(S)=C(C#N)C(=O)NC2c2ccc(OC)c(OC)c2)cc1 (centres undefined)	40µM*	-28%	21%	-1	-5%
COc1cc(/C=N/Nc2cc(C)nc(N)n2)ccc1O	-5%	3%	10µM*	3	3%
Nc1cccc2c1C(=O)N(C(=O)c1ccc(Cl)c(S(=O)(=O)N3CCCCCC3)c1)C2=O	?	?	26%	2	-23%
Cc1ccc(SC2=C(Sc3ccc(C)cc3)C(=O)c3ccccc3C2=O)cc1	?	1.7µM*	-6%	3	3%
O=C(/C=C/c1ccccc1Cl)Nc1ccncc1	4%	-3%	2%	-2	5%
CC(C)c1nnc(NC(=O)CCS(=O)(=O)Cc2ccccc2)s1	-5%	?	14%	-3	1%
